Test results taken from PubChem BioAssay (NCI).
Compounds without any hit were thinned out: in the full panel of roughly 83,000, 20% have a hit.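 Each cell line was grown in a 96-well plate and treated with one concentration of compound for 48 hours. Values below 10 were considered active.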 Values without a mark were called inactive. Calls of active or inactive are those of the source.

Tests used:
Assay in all cases: NCI-60 one-dose screen, 48 h (100 = growth as untreated, 0 = no growth, -100 = all killed)
Conditions in all cases: 10 µM unless noted
SR leukemia = test system: SR leukemia
RPMI-8226 leukemia = test system: RPMI-8226 leukemia
OVCAR-8 ovarian = test system: OVCAR-8 ovarian
OVCAR-5 ovarian = test system: OVCAR-5 ovarian
OVCAR-4 ovarian = test system: OVCAR-4 ovarian
SK-OV-3 ovarian = test system: SK-OV-3 ovarian
IGROV1 ovarian = test system: IGROV1 ovarian
OVCAR-3 ovarian = test system: OVCAR-3 ovarian
NCI/ADR-RES ovarian = test system: NCI/ADR-RES ovarian
T-47D breast = test system: T-47D breast
BT-549 breast = test system: BT-549 breast
MDA-MB-435 melanoma = test system: MDA-MB-435 melanoma
SW-620 colon = test system: SW-620 colon
MCF7 breast = test system: MCF7 breast
HCT-116 colon = test system: HCT-116 colon
HCC-2998 colon = test system: HCC-2998 colon
KM12 colon = test system: KM12 colon

Structure (SMILES)	growth (SR leukemia)	growth (RPMI-8226 leukemia)	growth (OVCAR-8 ovarian)	growth (OVCAR-5 ovarian)	growth (OVCAR-4 ovarian) [%]	growth (SK-OV-3 ovarian) [%]	growth (IGROV1 ovarian)	growth (OVCAR-3 ovarian)	growth (NCI/ADR-RES ovarian)	growth (T-47D breast) [%]	growth (BT-549 breast)	growth (MDA-MB-435 melanoma)	growth (SW-620 colon)	growth (MCF7 breast)	growth (HCT-116 colon)	growth (HCC-2998 colon)	growth (KM12 colon)
Nc1nc2ccc3[nH]ncc3c2c2c1CCCC2	-16.6% (active)	6.83% (active)	7.6% (active)	8.24% (active)	16.2	16.6	8.21% (active)	5.2% (active)	2.46% (active)	11	-9.88% (active)	6.3% (active)	1.68% (active)	7.3% (active)	1.33% (active)	9.63% (active)	-1.31% (active)
CC1SC(c2ccc(N(C)C)cc2)N(NC(=O)C(O)(c2ccccc2)c2ccccc2)C1=O (centres undefined)	90%	60.1%	77.4%	104%	95.7	97.6	80.5%	95%	95%	87.6	93.1%	84.3%	104%	118%	80.8%	–	87.4%
O=C(N/N=C/c1ccccc1O)c1ccccc1Nc1ccnc(C(F)(F)F)c1	-13.9% (active)	-22% (active)	14.9%	20.6%	22.4	11.4	1.57% (active)	35.7%	7.23% (active)	19.4	30.1%	32.4%	35%	8.24% (active)	14.4%	46%	32.4%
Cc1nn(-c2cc(=O)[nH]c3ccccc23)c(N)c1C#N	105%	99.9%	99.2%	101%	105	111	77.7%	106%	108%	104	110%	106%	103%	97.5%	107%	115%	101%
CC1=C(O)C(=O)C(C(C#N)(C#N)C(C#N)C#N)C1 (centres undefined)	99.3%	106%	101%	109%	107	99	102%	94.8%	97.7%	107	95%	96.8%	102%	92.1%	102%	95.3%	97.7%
